{"source": "the supplement of paper PMC11732987", "about": "“Enantioselective OTUD7B fragment discovery through chemoproteomics screening and high-throughput optimisation” (Communications Chemistry, 2025)", "test_in_all_cases": "log2 ratio of Biotin-Ahx-Ub-VS probe labelling (fragment/DMSO); higher = less target engagement (more negative = stronger competition), active = hit call of the paper (q ≤ 0.05, log2 ratio ≤ -1)", "details_in_all_cases": "compound concentration: 200 uM; treatment time: 3 h", "key": {"[1]": {"target": "T1, USP19 (UniProt O94966)", "T1 sequence (whole entry)": "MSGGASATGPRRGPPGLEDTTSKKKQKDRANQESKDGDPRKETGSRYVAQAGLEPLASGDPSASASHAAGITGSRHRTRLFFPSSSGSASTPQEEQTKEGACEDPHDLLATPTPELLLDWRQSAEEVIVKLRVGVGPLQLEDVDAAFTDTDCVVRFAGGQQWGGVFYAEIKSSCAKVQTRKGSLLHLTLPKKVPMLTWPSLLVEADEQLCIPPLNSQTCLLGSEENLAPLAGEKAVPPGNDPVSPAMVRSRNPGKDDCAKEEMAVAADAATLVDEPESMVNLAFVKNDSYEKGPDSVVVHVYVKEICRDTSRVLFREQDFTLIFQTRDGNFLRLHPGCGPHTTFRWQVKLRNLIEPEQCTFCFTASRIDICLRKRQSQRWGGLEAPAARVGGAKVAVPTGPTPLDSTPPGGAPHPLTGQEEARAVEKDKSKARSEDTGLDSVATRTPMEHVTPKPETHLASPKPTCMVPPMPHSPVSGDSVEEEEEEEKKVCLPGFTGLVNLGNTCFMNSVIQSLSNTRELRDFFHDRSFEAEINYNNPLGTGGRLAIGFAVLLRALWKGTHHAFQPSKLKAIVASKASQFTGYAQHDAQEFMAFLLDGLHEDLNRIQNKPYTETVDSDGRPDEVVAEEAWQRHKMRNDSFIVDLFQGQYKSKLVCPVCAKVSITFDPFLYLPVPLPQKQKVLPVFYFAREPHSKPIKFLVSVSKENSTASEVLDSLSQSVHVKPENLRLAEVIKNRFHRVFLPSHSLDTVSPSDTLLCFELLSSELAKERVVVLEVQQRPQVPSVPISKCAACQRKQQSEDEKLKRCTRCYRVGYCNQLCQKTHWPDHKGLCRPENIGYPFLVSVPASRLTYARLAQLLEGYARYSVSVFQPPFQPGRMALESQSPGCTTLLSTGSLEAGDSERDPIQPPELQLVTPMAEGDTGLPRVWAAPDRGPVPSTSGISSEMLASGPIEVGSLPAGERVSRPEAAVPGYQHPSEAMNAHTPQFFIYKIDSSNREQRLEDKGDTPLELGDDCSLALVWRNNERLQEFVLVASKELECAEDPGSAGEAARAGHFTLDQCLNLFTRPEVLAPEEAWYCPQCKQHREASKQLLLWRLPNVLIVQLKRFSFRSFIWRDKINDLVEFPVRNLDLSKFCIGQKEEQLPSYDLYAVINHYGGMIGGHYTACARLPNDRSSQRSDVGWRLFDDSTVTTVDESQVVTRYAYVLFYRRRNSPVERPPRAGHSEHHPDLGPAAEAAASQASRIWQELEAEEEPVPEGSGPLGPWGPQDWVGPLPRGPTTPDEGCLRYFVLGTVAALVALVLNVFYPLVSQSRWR", "in_short": "(§1)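 HEK293T lysate in Tris/CHAPS/IGEPAL buffer with protease inhibitors (495 µg per sample) was given fragment at 200 µM or vehicle for 3 h, in triplicate. It then received Biotin-Ahx-Ub-VS at 0.5 µM final for 1 h. Labelled DUBs were NeutrAvidin-enriched, digested with LysC and trypsin, and run by diaPASEF LC-MS/MS. Values are average log2 fragment/vehicle ratios by unpaired t-test on global-median-normalised Spectronaut quantities of proteins with ≥2 unique peptides.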"}, "[2]": {"target": "T2, USP22 (UniProt Q9UPT9)", "T2 sequence (whole entry)": "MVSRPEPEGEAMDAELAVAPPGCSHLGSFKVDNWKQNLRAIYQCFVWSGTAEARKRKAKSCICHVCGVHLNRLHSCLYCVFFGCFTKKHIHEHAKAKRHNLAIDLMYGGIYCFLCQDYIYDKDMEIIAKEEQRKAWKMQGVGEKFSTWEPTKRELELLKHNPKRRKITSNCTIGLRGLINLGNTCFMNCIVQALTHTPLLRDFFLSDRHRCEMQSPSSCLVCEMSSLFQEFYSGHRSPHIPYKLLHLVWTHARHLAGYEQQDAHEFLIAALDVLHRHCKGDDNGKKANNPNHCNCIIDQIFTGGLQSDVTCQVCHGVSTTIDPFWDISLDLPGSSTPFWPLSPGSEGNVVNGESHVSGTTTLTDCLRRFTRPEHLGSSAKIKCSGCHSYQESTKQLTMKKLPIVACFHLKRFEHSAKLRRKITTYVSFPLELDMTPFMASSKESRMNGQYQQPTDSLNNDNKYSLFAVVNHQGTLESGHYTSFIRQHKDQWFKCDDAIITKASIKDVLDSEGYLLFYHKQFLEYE", "in_short": "as §1"}, "[3]": {"target": "USP24 (UniProt Q9UPU5)", "sequence (Q9UPU5 whole entry)": "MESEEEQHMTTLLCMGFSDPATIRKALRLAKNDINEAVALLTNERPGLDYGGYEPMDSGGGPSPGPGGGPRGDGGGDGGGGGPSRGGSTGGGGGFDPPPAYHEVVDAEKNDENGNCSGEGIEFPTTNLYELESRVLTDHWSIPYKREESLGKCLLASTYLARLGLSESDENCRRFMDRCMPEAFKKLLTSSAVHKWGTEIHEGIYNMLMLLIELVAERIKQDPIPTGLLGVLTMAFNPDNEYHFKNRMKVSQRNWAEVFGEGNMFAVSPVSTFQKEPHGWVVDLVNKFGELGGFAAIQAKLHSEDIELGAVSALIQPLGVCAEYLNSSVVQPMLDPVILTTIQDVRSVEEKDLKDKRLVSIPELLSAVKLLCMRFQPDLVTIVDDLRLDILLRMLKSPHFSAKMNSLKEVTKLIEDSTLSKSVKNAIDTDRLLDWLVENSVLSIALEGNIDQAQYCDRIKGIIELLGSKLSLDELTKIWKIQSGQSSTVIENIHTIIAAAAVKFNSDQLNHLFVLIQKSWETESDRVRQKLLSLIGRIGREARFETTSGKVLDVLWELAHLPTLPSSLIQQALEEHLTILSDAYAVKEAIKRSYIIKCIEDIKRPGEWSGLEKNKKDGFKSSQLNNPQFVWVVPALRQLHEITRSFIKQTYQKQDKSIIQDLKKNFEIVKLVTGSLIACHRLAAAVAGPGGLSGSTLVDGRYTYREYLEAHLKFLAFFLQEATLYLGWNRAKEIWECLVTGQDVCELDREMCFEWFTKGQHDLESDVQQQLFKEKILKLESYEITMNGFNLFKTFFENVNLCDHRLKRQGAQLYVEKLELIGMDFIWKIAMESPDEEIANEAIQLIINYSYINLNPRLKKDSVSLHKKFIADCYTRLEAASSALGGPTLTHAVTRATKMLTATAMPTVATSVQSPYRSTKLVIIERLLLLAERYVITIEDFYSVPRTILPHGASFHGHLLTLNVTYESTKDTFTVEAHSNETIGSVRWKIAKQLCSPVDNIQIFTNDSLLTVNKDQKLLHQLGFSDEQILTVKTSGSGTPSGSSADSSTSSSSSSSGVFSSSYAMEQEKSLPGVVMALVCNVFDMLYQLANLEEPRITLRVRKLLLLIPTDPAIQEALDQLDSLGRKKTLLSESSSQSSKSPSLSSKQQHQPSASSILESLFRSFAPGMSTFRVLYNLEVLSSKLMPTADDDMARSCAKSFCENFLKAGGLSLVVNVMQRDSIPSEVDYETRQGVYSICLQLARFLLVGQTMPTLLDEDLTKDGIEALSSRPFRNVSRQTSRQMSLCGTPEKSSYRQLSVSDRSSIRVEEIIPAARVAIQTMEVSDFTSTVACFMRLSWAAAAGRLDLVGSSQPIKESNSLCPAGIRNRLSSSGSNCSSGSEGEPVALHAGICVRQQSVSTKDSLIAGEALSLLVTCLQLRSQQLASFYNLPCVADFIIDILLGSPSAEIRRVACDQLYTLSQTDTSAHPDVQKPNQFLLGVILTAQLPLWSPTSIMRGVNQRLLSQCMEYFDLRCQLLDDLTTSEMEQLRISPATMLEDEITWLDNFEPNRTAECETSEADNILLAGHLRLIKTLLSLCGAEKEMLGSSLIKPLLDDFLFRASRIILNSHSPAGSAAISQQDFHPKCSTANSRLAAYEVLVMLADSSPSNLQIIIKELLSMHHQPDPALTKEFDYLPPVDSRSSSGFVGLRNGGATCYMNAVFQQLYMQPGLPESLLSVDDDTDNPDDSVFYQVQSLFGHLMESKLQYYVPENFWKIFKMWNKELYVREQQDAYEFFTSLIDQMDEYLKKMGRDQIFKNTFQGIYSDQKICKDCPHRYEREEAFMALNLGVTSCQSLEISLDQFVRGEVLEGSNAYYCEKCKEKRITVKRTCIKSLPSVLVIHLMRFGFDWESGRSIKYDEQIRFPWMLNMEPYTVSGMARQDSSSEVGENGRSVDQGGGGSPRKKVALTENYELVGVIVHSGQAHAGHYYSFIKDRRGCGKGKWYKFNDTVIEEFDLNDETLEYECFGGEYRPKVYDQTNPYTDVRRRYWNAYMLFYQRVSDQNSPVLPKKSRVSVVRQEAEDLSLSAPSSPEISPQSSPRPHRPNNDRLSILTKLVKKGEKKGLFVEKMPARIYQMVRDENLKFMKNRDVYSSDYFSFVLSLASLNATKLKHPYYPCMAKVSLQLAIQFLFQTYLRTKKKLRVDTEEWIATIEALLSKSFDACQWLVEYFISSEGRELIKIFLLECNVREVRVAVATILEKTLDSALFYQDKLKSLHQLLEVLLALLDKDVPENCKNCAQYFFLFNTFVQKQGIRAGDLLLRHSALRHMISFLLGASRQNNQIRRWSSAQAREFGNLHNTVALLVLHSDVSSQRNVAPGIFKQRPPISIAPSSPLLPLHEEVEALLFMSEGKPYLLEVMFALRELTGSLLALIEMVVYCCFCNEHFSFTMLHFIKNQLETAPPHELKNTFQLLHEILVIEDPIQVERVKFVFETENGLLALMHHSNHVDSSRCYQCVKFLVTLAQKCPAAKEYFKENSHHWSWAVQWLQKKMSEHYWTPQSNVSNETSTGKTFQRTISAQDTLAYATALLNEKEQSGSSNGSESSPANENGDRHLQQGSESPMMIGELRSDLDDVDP", "in_short": "as §1"}, "[4]": {"target": "T3, USP25 (UniProt Q9UHP3)", "T3 sequence (whole entry)": "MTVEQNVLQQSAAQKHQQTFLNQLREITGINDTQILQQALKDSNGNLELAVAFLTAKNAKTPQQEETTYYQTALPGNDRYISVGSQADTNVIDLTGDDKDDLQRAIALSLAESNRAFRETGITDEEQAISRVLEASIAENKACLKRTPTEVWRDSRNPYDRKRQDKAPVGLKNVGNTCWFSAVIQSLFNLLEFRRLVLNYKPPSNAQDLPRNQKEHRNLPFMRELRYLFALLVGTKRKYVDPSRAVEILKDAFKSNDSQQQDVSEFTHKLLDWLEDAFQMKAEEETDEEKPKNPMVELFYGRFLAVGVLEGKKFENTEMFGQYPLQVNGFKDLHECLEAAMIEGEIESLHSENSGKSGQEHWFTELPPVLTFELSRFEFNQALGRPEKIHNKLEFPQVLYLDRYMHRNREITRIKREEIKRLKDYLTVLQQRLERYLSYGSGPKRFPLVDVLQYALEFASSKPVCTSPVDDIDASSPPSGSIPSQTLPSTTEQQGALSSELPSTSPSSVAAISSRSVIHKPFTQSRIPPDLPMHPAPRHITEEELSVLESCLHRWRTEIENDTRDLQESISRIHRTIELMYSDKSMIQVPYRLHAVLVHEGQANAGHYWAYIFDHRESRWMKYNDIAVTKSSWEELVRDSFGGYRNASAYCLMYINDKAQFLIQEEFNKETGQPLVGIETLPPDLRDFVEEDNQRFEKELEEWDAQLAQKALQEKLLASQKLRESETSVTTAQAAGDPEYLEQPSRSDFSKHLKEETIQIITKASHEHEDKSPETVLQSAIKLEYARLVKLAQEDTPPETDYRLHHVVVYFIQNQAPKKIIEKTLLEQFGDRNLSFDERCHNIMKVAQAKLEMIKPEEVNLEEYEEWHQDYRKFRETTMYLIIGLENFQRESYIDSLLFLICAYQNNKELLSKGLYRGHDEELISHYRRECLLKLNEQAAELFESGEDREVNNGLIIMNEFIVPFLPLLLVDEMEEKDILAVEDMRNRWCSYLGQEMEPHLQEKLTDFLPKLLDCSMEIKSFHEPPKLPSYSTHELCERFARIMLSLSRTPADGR", "in_short": "as §1"}, "[5]": {"target": "T4, USP28 (UniProt Q96RU2)", "T4 sequence (whole entry)": "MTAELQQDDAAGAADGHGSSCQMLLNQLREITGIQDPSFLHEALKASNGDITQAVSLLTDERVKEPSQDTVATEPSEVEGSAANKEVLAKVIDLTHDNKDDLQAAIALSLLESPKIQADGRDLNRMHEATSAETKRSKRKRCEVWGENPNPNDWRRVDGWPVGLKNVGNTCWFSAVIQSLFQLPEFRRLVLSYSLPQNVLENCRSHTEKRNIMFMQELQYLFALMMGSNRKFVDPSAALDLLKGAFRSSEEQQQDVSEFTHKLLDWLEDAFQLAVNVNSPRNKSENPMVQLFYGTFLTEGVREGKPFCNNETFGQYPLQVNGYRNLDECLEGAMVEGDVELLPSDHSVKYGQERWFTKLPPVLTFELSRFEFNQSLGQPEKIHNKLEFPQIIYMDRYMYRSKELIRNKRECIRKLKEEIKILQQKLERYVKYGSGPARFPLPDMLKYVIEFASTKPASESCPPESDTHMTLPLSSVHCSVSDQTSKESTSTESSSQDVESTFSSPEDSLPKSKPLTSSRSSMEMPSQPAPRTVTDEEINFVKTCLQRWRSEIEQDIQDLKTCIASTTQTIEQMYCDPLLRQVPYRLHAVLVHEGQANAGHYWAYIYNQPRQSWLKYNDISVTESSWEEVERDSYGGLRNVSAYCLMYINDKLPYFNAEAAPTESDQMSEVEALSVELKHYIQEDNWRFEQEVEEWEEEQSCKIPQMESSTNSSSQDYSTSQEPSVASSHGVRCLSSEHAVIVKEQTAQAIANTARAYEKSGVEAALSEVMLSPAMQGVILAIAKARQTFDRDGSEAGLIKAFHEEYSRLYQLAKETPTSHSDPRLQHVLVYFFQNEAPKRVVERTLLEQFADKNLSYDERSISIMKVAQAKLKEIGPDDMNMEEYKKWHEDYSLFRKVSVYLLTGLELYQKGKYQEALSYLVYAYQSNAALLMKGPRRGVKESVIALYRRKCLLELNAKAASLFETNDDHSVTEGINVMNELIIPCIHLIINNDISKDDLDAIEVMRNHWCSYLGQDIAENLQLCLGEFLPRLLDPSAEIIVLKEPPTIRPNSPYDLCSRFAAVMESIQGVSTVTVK", "in_short": "as §1"}}, "note": "Unmarked numbers belong to inactive results.", "data": [{"smiles": "N#Cc1cnn(-c2ccccc2)c1NC(=O)CCl", "values": [{"measurement": "log2 ratio of Biotin-Ahx-Ub-VS probe labelling", "setting": "[1]", "result": -0.232}, {"measurement": "log2 ratio of Biotin-Ahx-Ub-VS probe labelling", "setting": "[2]", "result": 0.00637}, {"measurement": "log2 ratio of Biotin-Ahx-Ub-VS probe labelling", "setting": "[3]", "result": -0.338}, {"measurement": "log2 ratio of Biotin-Ahx-Ub-VS probe labelling", "setting": "[4]", "result": "-2.88 (active)"}, {"measurement": "log2 ratio of Biotin-Ahx-Ub-VS probe labelling", "setting": "[5]", "result": "-2.37 (active)"}]}]}
